Screening data deposited in PubChem BioAssay by The Scripps Research Institute Molecular Screening Center.
Hits are enriched below; roughly 2.3% of the tested compounds scored in any of these assays.
CHRM1 PAM = human M1 muscarinic receptor positive allosteric modulators, primary screen, CHO-K1 cells, Fluo-8 calcium fluorescence, 1536-well | Muscarinic acetylcholine receptor M1 (Homo sapiens), P11229 | CHO-K1 hM1, ACh EC20; 0% = ACh EC20, 100% = maximal ACh | activation, % at 3 µM | hit rate 0.088% among 360,000; in the data active = activation above about 19%, passing the limit was not always enough
Target sequence (P11229 whole entry, looked up): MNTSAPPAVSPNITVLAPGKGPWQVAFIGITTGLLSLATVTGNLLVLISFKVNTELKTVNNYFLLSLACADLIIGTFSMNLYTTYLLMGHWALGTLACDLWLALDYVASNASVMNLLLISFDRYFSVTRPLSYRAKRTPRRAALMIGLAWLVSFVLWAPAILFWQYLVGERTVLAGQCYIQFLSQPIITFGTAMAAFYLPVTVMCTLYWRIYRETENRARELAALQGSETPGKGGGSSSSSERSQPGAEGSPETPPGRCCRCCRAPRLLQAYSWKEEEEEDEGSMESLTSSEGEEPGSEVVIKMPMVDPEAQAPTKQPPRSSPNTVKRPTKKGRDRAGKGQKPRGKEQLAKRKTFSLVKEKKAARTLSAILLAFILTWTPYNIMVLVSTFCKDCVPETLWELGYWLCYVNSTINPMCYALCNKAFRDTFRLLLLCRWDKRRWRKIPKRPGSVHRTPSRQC
M1 PAM parental = nonselective calcium activators in parental CHO-K1 cells, primary screen, counter-screen for M1 PAM project, cell-based, Fluo-8 calcium fluorescence, full deck, 1536-well; activation, % at 3 µM; ATP EC20; 0% at ATP EC20, 100% at ATP max; hit rate 0.02% among 360,000;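 active = activation above the run cutoff, the mean activation of all test compounds plus 3 SD, cut at about 40% in these data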;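 also: peak over basal fluorescence ratio in a 140 s read after ATP addition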
M1 antag = human M1 muscarinic receptor antagonists, primary screen, CHO-K1 cells, Fluo-8 calcium fluorescence, 1536-well. Muscarinic acetylcholine receptor M1 (Homo sapiens), P11229. CHO-K1 hM1, ACh EC80 antagonist. inhibition, % at 3 µM. hit rate 1.3% among 360,000. AID 588852, 2011;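 active = percent inhibition above its own plate's cutoff, namely the mean of that plate's compound wells plus 3 SD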;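 also: peak over basal fluorescence ratio during 140 s after agonist addition; 0% = ACh EC80 plus DMSO and 100% = DMSO alone without agonist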
CHO-K1 Ca ag = counter-screen for M1 agonists: effect in parental CHO-K1 cells | hit rate 0.48% among 360,000 | Fluo-8 calcium fluorescence; scaled to maximal ATP response, vehicle zero | AID 602248, 2012 | activation, % at 3 µM; in the data active = activation above about 15%;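 also: untransfected CHO-K1 host cells lacking M1 receptor as counterscreen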
CHRM1 agonist = human M1 muscarinic receptor agonists, primary screen, Fluo-8 calcium fluorescence, CHO-K1 cells, HTS | Muscarinic acetylcholine receptor M1 (Homo sapiens), P11229 | CHO-K1 hM1, agonist mode; 0% DMSO, 100% acetylcholine EC100 | activation, % at 3 µM | hit rate 0.33% among 360,000 | AID 588814, 2011;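 active = activation above the run's mean compound activation plus 3 SD, cut at about 16% in these data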;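 also: peak over basal fluorescence ratio within a 140 s kinetic read after compound addition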
CHO-K1 Ca antag = nonselective inhibitor or artifact in parental CHO-K1 cells; ATP-induced calcium, Fluo-8 fluorescence; inhibition, % at 3 µM; hit rate 0.6% among 360,000;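 active = inhibition above a per-plate cutoff, the plate's mean sample inhibition plus 3 SD, cut at about 24% in these data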;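 also: 0% = DMSO plus EC80 ATP and 100% = DMSO alone without ATP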
The depositor's hits bear a star; ! = not active in a repeat.

NC(=O)CC(NC(=O)Cc1ccc(Cl)cc1)c1ccc(NC2CCN(Cc3ccccc3)CC2)c([N+](=O)[O-])c1 (stereo unspecified) was read as CHRM1 PAM -27, M1 PAM parental -2, M1 antag 27, CHO-K1 Ca ag 0, CHRM1 agonist -11 and CHO-K1 Ca antag 2.
Screening COc1cc2c(cc1OC)C1C(C(=O)Nc3ccccc3N3CCN(C)CC3)c3ccccc3C(=O)N1CC2 (stereo unspecified) returned CHRM1 PAM -1, M1 PAM parental 0, M1 antag 6, CHO-K1 Ca ag 0, CHRM1 agonist -3 and CHO-K1 Ca antag -6.
`Cc1cccn2cc(CNC(=O)C3CCCCC3)nc12` gave CHRM1 PAM 3, M1 PAM parental 0, M1 antag 0, CHO-K1 Ca ag 19*, CHRM1 agonist -4 and CHO-K1 Ca antag 14.
For OCCN(CCO)CC(O)CN1c2ccccc2Sc2ccccc21 (stereo unspecified) the results were CHRM1 PAM -7, M1 PAM parental -3, M1 antag 9, CHO-K1 Ca ag 1, CHRM1 agonist -7 and CHO-K1 Ca antag 5.
Cc1cc(C)c(NC(=O)CN2CCN3CCCC3C2)c(C)c1 (stereo unspecified) was read as CHRM1 PAM 29*!, M1 PAM parental -6, M1 antag -20, CHO-K1 Ca ag 0, CHRM1 agonist 5 and CHO-K1 Ca antag -13.
For O=C(Nc1cccc(C(F)(F)F)c1)N1CCC(c2nc(-c3ccc(F)cc3)no2)CC1 the results were CHRM1 PAM -34, M1 PAM parental -5, M1 antag 65*, CHO-K1 Ca ag 9, CHRM1 agonist -9 and CHO-K1 Ca antag -1.
Screening COCCNC(=O)C1(C)Cc2c(-c3ccc4c(c3)OCO4)ccnc2O1 (stereo unspecified) returned CHRM1 PAM 5, M1 PAM parental 15, M1 antag -11, CHO-K1 Ca ag 0, CHRM1 agonist -2 and CHO-K1 Ca antag -17.
`OC[C@@H](O)[C@H](O)C(/C=N/Nc1ccccc1)=N\Nc1ccccc1` gave CHRM1 PAM 7, M1 PAM parental 10, M1 antag -10, CHO-K1 Ca ag 1, CHRM1 agonist -3 and CHO-K1 Ca antag 0.
`Cc1ccc(N2C(=O)C(CN3CCCC3)C2c2ccccc2)cc1` (stereo unspecified) gave CHRM1 PAM -37, M1 PAM parental -5, M1 antag 25*, CHO-K1 Ca ag 1, CHRM1 agonist -16 and CHO-K1 Ca antag -5.
Screening Cc1cccc(C(C)C)c1NC(=O)c1ccc(CN(c2ccccc2)S(=O)(=O)c2ccccc2)cc1 returned CHRM1 PAM 3, M1 PAM parental -13, M1 antag 4, CHO-K1 Ca ag 0, CHRM1 agonist 1 and CHO-K1 Ca antag 26*.
For COc1ccc(CC(O)COS(N)(=O)=O)cc1 (stereo unspecified) the results were CHRM1 PAM 5, M1 PAM parental -5, M1 antag 15, CHO-K1 Ca ag 0, CHRM1 agonist -1 and CHO-K1 Ca antag 5.
Screening NC(=O)c1cccnc1Oc1ccccc1 returned CHRM1 PAM 18, M1 PAM parental -15, M1 antag -13, CHO-K1 Ca ag 0, CHRM1 agonist -2 and CHO-K1 Ca antag 4.
`CC(OC(=O)CC1CC2CCC1C2)C(=O)Nc1ccc(N2CCOCC2)cc1` (stereo unspecified) gave CHRM1 PAM 18, M1 PAM parental 20, M1 antag -16, CHO-K1 Ca ag 5, CHRM1 agonist 12 and CHO-K1 Ca antag -22.
For Cc1cccc(CS(=O)(=O)Cc2ccc(C(=O)NCc3cccs3)o2)c1 the results were CHRM1 PAM 7, M1 PAM parental 5, M1 antag -11, CHO-K1 Ca ag 27*, CHRM1 agonist 6 and CHO-K1 Ca antag 2.
For Cc1ccc(-c2nn(C)c(=O)c3ccccc23)cc1CNC(=O)NC1CCCCC1 the results were CHRM1 PAM 2, M1 PAM parental 5, M1 antag 1, CHO-K1 Ca ag 6, CHRM1 agonist -2 and CHO-K1 Ca antag 5.
For C=C[C@H]1CN2CCC1C[C@H]2[C@H](O)c1ccnc2ccc(OC)cc12 (stereo partly specified) the results were CHRM1 PAM -3, M1 PAM parental -3, M1 antag -13, CHO-K1 Ca ag 0, CHRM1 agonist -5 and CHO-K1 Ca antag 0.
For OC(CN1CCOCC1)Cn1c(-c2cccc(Cl)c2)nc2ccccc21 (stereo unspecified) the results were CHRM1 PAM 3, M1 PAM parental -10, M1 antag 2, CHO-K1 Ca ag 0, CHRM1 agonist -3 and CHO-K1 Ca antag 28*.
For CN(C)Cc1ccccc1CNC(=O)c1ccc(Cl)c(S(=O)(=O)NC2CC2)c1 the results were CHRM1 PAM 8, M1 PAM parental -4, M1 antag -12, CHO-K1 Ca ag 0, CHRM1 agonist -5 and CHO-K1 Ca antag 3.
For COc1ccc(CNc2cccc3[nH]c(C(F)(F)F)nc23)cc1 the results were CHRM1 PAM 6, M1 PAM parental 14, M1 antag -9, CHO-K1 Ca ag 0, CHRM1 agonist -3 and CHO-K1 Ca antag -10.
O=C(c1ccccc1)c1ccc2ccccc2c1 was read as CHRM1 PAM -1, M1 PAM parental 5, M1 antag -4, CHO-K1 Ca ag 0, CHRM1 agonist -6 and CHO-K1 Ca antag -9.
For COC(=O)c1ccccc1NC(=O)CCc1ccccc1 the results were CHRM1 PAM 4, M1 PAM parental -12, M1 antag -9, CHO-K1 Ca ag 0, CHRM1 agonist -7 and CHO-K1 Ca antag 24*.
O=[N+]([O-])c1ccccc1/C=C/CN1CCCCC1 was read as CHRM1 PAM -21, M1 PAM parental 17, M1 antag 45*, CHO-K1 Ca ag 0, CHRM1 agonist -8 and CHO-K1 Ca antag -8.
For Fc1ccc(CCNC(=S)Nc2ccc(F)c(Cl)c2)cc1 the results were CHRM1 PAM -18, M1 PAM parental -2, M1 antag 4, CHO-K1 Ca ag 15, CHRM1 agonist -8 and CHO-K1 Ca antag 25*.
Screening CCCCC(=O)Nc1ccc(C(=O)NCc2ccncc2)cc1 returned CHRM1 PAM 9, M1 PAM parental 4, M1 antag -1, CHO-K1 Ca ag 0, CHRM1 agonist -5 and CHO-K1 Ca antag 25*.
Screening CN(C)/C=N/C(=S)Nc1cc(Cl)cc(Cl)c1 returned CHRM1 PAM 1, M1 PAM parental 4, M1 antag 1, CHO-K1 Ca ag 18*, CHRM1 agonist -4 and CHO-K1 Ca antag 10.
`CCOC(=O)N1CCN(C(=O)CCS(=O)(=O)c2ccc(Br)s2)CC1` gave CHRM1 PAM 16, M1 PAM parental -10, M1 antag -11, CHO-K1 Ca ag 0, CHRM1 agonist 5 and CHO-K1 Ca antag 27*.
